This passage reports Percent Effect results from ChEMBL document CHEMBL3988442, “University of Dundee, Small-Polar-MMV Screening Library” (2021).

Common to all, as to design: scale not given: direction of the effect not stated beside the values
Assay [1] has as its target Protein translocase subunit SecA (Escherichia coli (strain K12)) (UniProt P10408). The assay is described as follows: Assay to Identify E. coli SecA ATPase Inhibitors. In kind it is functional. Conditions: 30 µM.
The target of assay [2] is T1, Ubiquitin-activating enzyme e1, putative (Leishmania donovani (strain BPK282A1)) (UniProt E9BSI1).
T1 sequence (whole entry): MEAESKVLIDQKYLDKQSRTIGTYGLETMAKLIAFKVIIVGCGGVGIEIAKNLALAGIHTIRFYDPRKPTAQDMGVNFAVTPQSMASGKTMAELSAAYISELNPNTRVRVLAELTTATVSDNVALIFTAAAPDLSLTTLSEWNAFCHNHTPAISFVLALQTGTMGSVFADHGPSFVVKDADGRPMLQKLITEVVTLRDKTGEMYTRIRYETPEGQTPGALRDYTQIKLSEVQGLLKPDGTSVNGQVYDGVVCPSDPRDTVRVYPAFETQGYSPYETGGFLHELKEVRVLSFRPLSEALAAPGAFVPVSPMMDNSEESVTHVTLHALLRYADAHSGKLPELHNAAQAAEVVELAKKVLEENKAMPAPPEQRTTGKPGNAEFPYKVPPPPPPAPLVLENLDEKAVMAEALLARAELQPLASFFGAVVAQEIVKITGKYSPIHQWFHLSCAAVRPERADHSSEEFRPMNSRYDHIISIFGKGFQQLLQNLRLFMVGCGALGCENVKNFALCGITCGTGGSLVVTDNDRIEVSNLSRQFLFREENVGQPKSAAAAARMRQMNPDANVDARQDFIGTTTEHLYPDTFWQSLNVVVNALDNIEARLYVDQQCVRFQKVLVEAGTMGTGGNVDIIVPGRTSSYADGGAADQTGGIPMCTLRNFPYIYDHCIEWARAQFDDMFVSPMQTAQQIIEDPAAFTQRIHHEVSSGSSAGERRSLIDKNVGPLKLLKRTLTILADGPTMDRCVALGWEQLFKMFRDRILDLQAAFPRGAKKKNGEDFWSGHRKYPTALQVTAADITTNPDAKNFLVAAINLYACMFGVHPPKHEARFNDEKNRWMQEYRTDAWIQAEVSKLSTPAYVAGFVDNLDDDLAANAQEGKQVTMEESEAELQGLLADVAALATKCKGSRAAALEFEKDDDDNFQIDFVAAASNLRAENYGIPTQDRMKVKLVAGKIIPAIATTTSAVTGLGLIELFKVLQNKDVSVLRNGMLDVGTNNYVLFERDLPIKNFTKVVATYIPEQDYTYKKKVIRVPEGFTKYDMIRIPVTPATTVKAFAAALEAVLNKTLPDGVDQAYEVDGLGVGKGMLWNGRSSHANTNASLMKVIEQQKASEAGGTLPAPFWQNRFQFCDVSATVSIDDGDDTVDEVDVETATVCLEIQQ
Put plainly: Leishmania donovani Ubiquitin Activating Enzyme (LdE1). It is filed as functional. As to conditions: 30 µM.

Assay [3] has as its target Sialic acid-binding Ig-like lectin 9 (Homo sapiens) (UniProt Q9Y336). Put plainly: Hs-Siglec9 ALPHAscreen SOP 20170721. Conditions: 10 µM. Background: In Alpha technology, singlet oxygen from a donor bead excites a nearby acceptor bead.
The subject of another assay is Trypanosoma cruzi. The assay is described as follows: Trypanosoma cruzi phosphomannomutase and mannose-1-phosphate guanylyltransferase assay. In kind it is functional. As to conditions: 10 µM.
Assay [4] deals with T2, Arginase-2, mitochondrial (Homo sapiens) (UniProt P78540).
T2 sequence (whole entry): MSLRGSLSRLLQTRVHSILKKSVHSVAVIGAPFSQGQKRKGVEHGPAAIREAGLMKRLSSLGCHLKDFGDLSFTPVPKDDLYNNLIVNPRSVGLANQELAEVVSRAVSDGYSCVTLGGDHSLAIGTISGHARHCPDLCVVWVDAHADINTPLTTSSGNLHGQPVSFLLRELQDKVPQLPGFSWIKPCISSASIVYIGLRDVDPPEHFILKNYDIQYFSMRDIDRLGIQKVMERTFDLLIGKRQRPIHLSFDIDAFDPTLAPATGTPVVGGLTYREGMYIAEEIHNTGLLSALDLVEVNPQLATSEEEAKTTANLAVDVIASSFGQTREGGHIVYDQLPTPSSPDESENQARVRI
Put plainly: in vitro enzyme assay to detect the production of urea directly proportional to the activity of Arginase II. Further: in the data most compounds retested in dose-response had high values. It is filed as functional. As to conditions: 33.3 µM.

Assay [5] concerns the target T3, Proteasome subunit beta (Trypanosoma cruzi) (UniProt O96673).
T3 sequence (whole entry): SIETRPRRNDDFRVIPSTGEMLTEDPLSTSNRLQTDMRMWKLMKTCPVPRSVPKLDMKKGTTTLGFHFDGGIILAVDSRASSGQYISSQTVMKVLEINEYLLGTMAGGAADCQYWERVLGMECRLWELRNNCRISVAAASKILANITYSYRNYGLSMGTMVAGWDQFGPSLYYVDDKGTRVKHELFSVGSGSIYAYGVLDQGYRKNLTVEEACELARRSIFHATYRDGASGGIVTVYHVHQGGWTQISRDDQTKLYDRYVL
Put plainly: Trypanosoma cruzi proteasome chymotrypsin-like activity (TcProtChymo) assay. Further: in the data most compounds retested in dose-response had high values. As to conditions: 9.37 µM. In kind it is functional.

A further assay is filed under the species Homo sapiens. Put plainly: To identify inhibition of the IFN signalling (Jak-Stat) pathway via expression of an eGFP reporter gene under the control of an IFN-stimulated response element (ISRE) containing MxA promoter. It is filed as functional. Conditions: 30 µM. (A reporter such as luciferase makes a cellular process visible.)
Assay [6] has as its target T4, Tyrosyl-tRNA synthetase, putative (Trypanosoma cruzi (strain CL Brener)) (UniProt Q4DSP6).
T4 sequence (whole entry): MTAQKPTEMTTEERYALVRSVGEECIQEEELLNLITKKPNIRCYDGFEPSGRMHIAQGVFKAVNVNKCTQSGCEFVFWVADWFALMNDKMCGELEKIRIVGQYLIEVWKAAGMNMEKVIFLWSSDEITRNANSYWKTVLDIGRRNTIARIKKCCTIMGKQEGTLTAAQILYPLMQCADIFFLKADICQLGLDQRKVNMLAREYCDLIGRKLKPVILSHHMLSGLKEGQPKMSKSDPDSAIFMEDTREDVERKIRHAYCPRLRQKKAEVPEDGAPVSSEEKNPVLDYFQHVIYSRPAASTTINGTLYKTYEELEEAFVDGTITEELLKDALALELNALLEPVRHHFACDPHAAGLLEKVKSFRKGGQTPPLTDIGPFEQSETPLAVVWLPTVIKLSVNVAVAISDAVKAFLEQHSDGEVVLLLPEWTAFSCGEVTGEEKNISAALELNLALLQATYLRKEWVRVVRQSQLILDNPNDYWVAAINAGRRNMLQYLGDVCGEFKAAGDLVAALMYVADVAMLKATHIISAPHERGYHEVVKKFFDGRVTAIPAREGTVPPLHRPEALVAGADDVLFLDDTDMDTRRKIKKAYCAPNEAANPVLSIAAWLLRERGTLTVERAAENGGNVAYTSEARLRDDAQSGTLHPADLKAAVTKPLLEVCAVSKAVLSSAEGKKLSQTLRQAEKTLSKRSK
Put plainly: Trypanosoma cruzi tyrosyl tRNA synthetase (TcYRS) _High Tyrosine SOP. Further: in the data most compounds retested in dose-response had high values. In kind it is functional. Conditions: 30 µM.

Assay [7] has as its target T4, Tyrosyl-tRNA synthetase, putative (Trypanosoma cruzi (strain CL Brener)). The assay is described as follows: Trypanosoma cruzi tyrosyl tRNA synthetase (TcYRS) SOP. It is filed as functional. As to conditions: 30 µM.
Assay [8] addresses Chromo domain-containing protein 1 (Saccharomyces cerevisiae (strain ATCC 204508 / S288c) (Baker's yeast)) (UniProt P32657). The assay is described as follows: ScCHD-1 Enzyme Inhibition Assay. Further: in the data most compounds retested in dose-response had high values. In kind it is functional. As to conditions: 30 µM.

For part of these data: Entries with a potency or affinity are not part of this list.

Sialic acid-binding Ig-like lectin 9 (Homo sapiens), sequence (Q9Y336 whole entry): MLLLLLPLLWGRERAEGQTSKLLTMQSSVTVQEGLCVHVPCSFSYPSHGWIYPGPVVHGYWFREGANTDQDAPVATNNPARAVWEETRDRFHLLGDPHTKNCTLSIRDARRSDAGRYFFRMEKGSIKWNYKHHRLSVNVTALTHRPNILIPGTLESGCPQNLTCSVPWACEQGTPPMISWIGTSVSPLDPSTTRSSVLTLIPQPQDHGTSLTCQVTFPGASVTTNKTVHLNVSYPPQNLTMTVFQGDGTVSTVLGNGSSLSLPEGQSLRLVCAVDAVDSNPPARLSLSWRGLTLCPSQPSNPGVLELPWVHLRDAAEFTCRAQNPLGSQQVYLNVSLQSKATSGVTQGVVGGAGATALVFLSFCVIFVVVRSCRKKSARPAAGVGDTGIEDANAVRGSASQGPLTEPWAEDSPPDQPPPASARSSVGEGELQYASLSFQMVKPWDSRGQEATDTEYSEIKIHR
Chromo domain-containing protein 1 (Saccharomyces cerevisiae (strain ATCC 204508 / S288c) (Baker's yeast)), sequence (P32657 whole entry, the tested form may be a part): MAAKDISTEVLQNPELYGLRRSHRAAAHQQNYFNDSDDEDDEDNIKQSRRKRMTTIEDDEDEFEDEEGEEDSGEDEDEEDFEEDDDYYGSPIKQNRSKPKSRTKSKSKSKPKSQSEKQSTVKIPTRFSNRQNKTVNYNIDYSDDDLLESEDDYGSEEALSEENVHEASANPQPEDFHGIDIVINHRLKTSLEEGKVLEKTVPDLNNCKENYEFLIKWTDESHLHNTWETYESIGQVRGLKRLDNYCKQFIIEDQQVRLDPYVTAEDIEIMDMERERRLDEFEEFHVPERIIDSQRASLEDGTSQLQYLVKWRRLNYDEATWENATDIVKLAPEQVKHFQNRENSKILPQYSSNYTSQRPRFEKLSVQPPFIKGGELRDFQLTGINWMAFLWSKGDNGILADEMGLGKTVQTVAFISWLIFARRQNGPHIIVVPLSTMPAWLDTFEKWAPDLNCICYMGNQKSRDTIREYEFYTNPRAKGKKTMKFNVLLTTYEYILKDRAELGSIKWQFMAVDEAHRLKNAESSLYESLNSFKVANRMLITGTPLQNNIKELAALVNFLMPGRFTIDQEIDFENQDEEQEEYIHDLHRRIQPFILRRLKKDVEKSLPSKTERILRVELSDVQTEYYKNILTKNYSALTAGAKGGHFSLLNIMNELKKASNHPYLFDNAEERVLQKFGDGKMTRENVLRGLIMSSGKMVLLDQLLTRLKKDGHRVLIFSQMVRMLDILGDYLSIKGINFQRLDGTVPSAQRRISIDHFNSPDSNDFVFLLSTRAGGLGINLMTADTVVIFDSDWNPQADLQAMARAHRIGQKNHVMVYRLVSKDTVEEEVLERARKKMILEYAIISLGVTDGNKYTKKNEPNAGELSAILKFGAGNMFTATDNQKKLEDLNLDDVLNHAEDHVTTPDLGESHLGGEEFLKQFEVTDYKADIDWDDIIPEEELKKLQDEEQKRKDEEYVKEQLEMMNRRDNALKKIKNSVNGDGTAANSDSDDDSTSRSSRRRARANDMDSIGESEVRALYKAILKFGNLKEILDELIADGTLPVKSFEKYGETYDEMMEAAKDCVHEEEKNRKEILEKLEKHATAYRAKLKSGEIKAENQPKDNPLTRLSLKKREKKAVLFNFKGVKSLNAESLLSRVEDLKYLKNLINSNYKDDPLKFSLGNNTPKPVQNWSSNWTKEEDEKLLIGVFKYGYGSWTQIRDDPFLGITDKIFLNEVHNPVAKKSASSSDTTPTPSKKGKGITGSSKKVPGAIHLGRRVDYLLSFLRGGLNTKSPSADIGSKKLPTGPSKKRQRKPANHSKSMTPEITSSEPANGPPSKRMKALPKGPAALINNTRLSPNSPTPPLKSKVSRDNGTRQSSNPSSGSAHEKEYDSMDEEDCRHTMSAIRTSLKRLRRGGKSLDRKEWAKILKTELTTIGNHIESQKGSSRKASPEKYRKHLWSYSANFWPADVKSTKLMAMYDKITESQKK
Protein translocase subunit SecA (Escherichia coli (strain K12)), sequence (P10408 whole entry): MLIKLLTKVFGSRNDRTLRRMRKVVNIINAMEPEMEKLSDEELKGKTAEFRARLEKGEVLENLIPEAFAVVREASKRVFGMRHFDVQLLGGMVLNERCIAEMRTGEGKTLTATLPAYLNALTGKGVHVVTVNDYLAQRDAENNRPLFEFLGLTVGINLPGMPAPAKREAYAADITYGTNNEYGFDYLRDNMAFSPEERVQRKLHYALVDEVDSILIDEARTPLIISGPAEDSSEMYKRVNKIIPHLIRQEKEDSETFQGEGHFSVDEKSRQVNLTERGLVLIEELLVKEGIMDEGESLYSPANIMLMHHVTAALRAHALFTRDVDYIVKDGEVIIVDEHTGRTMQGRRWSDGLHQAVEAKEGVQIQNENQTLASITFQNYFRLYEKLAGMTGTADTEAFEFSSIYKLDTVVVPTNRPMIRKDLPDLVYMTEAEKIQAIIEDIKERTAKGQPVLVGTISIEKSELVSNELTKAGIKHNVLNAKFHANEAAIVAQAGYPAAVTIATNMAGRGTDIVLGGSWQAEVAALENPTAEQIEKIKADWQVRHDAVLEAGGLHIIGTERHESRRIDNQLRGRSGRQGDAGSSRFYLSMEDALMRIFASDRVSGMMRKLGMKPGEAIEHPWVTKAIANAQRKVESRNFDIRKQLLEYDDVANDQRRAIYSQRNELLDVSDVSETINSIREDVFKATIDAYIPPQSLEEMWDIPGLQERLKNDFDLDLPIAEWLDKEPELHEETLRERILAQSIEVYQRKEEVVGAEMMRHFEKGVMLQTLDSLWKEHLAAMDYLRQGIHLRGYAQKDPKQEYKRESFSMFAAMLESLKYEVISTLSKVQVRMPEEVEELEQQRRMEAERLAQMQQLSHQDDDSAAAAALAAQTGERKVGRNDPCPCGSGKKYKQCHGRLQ

On to `CN1CC(c2ccccc2)CC12CCN(C(=O)c1c(Cl)cnn1C)CC2` (stereo not given), for which the Percent Effect in [1] was -3.22%; in assay [2], 5.41%; in [3] it was 9.49%; in the assay with Trypanosoma cruzi it was 8.05%; in [4] it was 10.8%; in assay [5], 10.3%. For the same compound, the Percent Effect in the assay filed under Homo sapiens was -5.06%; in assay [6] it was 5.85%; in [7] it was 14.6%; in [8] it was -3.11%.
On to `CCn1cc(CN(C)S(=O)(=O)c2cnn(CC)c2C)c(C)n1`, for which the Percent Effect was 39.4% in [1]; 14.7% in [2]; -2.08% in assay [3]; -0.986% in the assay with Trypanosoma cruzi; 3.1% in assay [4]; 15.3% in assay [5]. The Percent Effect is 39.3% in the assay filed under Homo sapiens, 2.12% in assay [6], 10% in [7] and -20.5% in assay [8].
Turning to `O=C(NCCCN1CCc2ccccc2C1)c1cccnc1O`, the Percent Effect in assay [1] is -1.75%; in assay [2], 10.7%; in assay [3], 3.3%; with Trypanosoma cruzi, -0.803%; in [4] it was 2.22%; in [5], 2.8%. Moreover, the Percent Effect in the assay filed under Homo sapiens is 4.99%; in [6], 2.63%; in assay [7] it was 10.3%; in [8], -11.3%.
For the compound `COC[C@@H]1CC[C@H]2[C@H](CCN2S(=O)(=O)c2ccc(F)cc2)O1`, the Percent Effect in assay [1] was -2.35%; in [2], 6.49%; in [3], -4.91%; in the assay on Trypanosoma cruzi it was -3.02%; in assay [4], -0.405%; in assay [5] it was 12.1%. The Percent Effect in the assay listed under Homo sapiens is 11.2%; in [6], 4.74%; in assay [7] it was 7.69%; in assay [8], -2.82%.
As for `CCn1ncnc1C1CC(=O)NCc2nc3ccccn3c21` (stereo not given), the Percent Effect in [1] is -7.68%; in [2], 10.8%; in [3], 16.9%; with Trypanosoma cruzi, 6.11%; in assay [4] it was 10.8%; in assay [5], 4.62%. The Percent Effect in the assay listed under Homo sapiens was 14.8%; in [6] it was 5.85%; in [7], 9.76%; in assay [8], 84%.
`O=C(c1cc[nH]n1)N1CCCC(c2cccc(-n3ccnc3)n2)C1` (stereo not given): the Percent Effect is -1.25% in assay [1]; 12% in assay [2]; 2.15% in [3]; -1.77% with Trypanosoma cruzi; 4.42% in [4]; 8.05% in assay [5]. Also, the Percent Effect in the assay filed under Homo sapiens is 13.7%; in assay [6] it was 5.29%; in assay [7], 12.5%; in assay [8], -21.6%.
As for `Cc1nc(-c2nnc[nH]2)sc1C(=O)N(Cc1cccnc1)C1CC1`, the Percent Effect is -4.44% in assay [1]; 12.8% in assay [2]; -5.72% in [3]; 6.67% with Trypanosoma cruzi; -0.41% in assay [4]; 7.42% in assay [5]. For the same compound, the Percent Effect was 9.73% in the assay listed under Homo sapiens, 2.39% in [6], 18.1% in assay [7] and -6.07% in assay [8].
As to `COC[C@@]12CC[C@@H](N3CCOCC3)C[C@H]1CCN(c1ncccc1Cl)C2`, the Percent Effect in assay [1] was -6.53%; in assay [2], 13.5%; in [3], 12.5%; in the assay with Trypanosoma cruzi, 4.56%; in assay [4], 10.8%; in assay [5] it was 7.02%. Also, the Percent Effect was 2.53% in the assay listed under Homo sapiens, 5.85% in assay [6], 19.5% in assay [7] and -2.53% in [8].
Turning to `COCc1nc(CNC2CCSCC2)no1`, the Percent Effect is -6.18% in assay [1]; 2.7% in assay [2]; 1.55% in assay [3]; 3.98% in the assay with Trypanosoma cruzi; 1.75% in assay [4]; 7.36% in [5]. Besides, the Percent Effect is -12.7% in the assay listed under Homo sapiens, 3.72% in [6], 9.76% in assay [7] and -0.943% in [8].
As for `O=S(=O)(CCCN1CCCC1Cn1cncn1)c1ccccc1` (stereo not given), the Percent Effect in assay [1] is 1.87%; in [2], 26%; in assay [3], -0.0999%; in the assay on Trypanosoma cruzi, 1.49%; in [4] it was -4.71%; in assay [5] it was 17.4%. Further, the Percent Effect in the assay filed under Homo sapiens is 2.97%; in [6], 9.8%; in assay [7] it was 21.2%; in assay [8] it was -10.1%.
For `CS(=O)(=O)c1cccc(C(N)c2ccc(F)c(F)c2)c1` (stereo not given), the Percent Effect was -6.37% in assay [1]; 5.33% in assay [2]; 1.99% in assay [3]; -2.81% in the assay on Trypanosoma cruzi; -2.66% in assay [4]; 4.16% in assay [5]. For the same compound, the Percent Effect was 23.5% in the assay filed under Homo sapiens, 7.89% in [6], 15.4% in assay [7] and -9.26% in assay [8].
Take `Cc1ncccc1O[C@H]1CCN(C(=O)Cc2cccs2)CC[C@@H]1O`: the Percent Effect in assay [1] was -5.37%; in [2] it was 17.3%; in [3], 6.84%; in the assay with Trypanosoma cruzi, 1.18%; in assay [4] it was -0.443%; in [5], 10.8%. Moreover, the Percent Effect is 7.57% in the assay listed under Homo sapiens, 6.35% in [6], 15% in [7] and -22.2% in [8].
